TDP1 cell noCPT: qHTS for Inhibitors of human tyrosyl-DNA phosphodiesterase 1 (TDP1): qHTS in cells in absence of CPT. AID 686978, 2013. 15% of 420,000 active. DT40 Tdp1-/- hTDP1 cells, no CPT, ATP luminescence, 48 h. Potency, µM (top dose mostly 46.2 µM), actives largely listed as inhibitors; note: nearly all actives have a fitted effect of over 55% in size
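Stably hTDP1-transfected Tdp1-null chicken DT40 cells were treated with library compounds minus camptothecin and grown for at least 48 hr at 37 °C, after which cellular ATP was quantified by luminescence.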
TDP1 inh: qHTS Assay for Inhibitors of Tyrosyl-DNA Phosphodiesterase (TDP1); recombinant TDP1, AlphaScreen DNA substrate cleavage; Potency, µM (doses to about 130 µM), most hits filed as inhibitors; 0.28% of 350,000 active; note: nearly all actives have a fitted effect of over 40% in size
Target sequence (Q9NUW8 whole entry, looked up): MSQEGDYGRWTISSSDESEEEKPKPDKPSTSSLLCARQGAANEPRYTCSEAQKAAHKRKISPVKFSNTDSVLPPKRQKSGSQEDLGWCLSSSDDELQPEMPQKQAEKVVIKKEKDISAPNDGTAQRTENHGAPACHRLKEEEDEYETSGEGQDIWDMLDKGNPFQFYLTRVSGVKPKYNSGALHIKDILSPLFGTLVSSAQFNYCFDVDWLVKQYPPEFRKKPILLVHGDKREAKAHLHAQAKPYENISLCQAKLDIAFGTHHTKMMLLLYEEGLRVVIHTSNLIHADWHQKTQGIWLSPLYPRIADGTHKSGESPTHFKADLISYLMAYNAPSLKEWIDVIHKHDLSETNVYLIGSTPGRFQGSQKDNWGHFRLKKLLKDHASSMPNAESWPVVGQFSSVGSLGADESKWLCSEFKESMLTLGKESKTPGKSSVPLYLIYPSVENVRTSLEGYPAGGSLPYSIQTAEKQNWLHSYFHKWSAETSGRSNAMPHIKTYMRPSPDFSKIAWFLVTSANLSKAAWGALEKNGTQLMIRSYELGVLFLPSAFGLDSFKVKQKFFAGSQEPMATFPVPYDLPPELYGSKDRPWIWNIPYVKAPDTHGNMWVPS
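AlphaScreen read-out: signal falls as enzyme removes the 3' tyrosine-FITC from a 5'-biotinylated DNA oligo (15 nM, 5 min, RT). Enzyme was E. coli-made recombinant Tdp1 at 1 nM, exposed to compound for 15 min beforehand; beads 10 ug/ml, 10 min.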
VDR inh: Inhibitors of the vitamin D receptor (VDR): qHTS; VDR-SRC2-3 peptide fluorescence polarization, 2 h; Vitamin D3 receptor (Homo sapiens), P11473; 0.93% of 400,000 active; Potency, µM, most hits filed as inhibitors
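Fluorescence polarization assay of small-molecule disruption of VDR binding to coregulator peptide SRC2-3. Compounds and controls pin-transferred, then read after 2 h incubation at ambient room temperature.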
DT40 TDP1 CPT: qHTS for Inhibitors of human tyrosyl-DNA phosphodiesterase 1 (TDP1): qHTS in cells in presence of CPT; chicken DT40 Tdp1-/-;hTDP1 cells + 20 nM CPT, ATP luminescence, 48 h; Potency, µM (top dose mostly 46.2 µM), hits mostly inhibitors; 12% of 420,000 active; AID 686979, 2013; note: nearly all actives have a fitted effect of over 55% in size
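Chicken DT40 Tdp1-/- cells stably complemented with human TDP1 were seeded at 400 cells/well in medium containing 20 nM camptothecin, exposed to pin-transferred compounds, and grown at 37 °C for at least 48 hr. Viability was read as ATP luminescence.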
PLK1 PBD inh: qHTS for Inhibitors of PLK1-PDB (polo-like kinase 1 - polo-box domain): Primary Screen. Serine/threonine-protein kinase PLK1 (Homo sapiens), P53350. AID 720504, 2013. 2.8% of 360,000 active. Plk1 PBD binding of FITC phosphopeptide, fluorescence polarization. Potency, µM, actives largely listed as inhibitors; note: series mostly up to about 57 µM; nearly all actives have a fitted effect of over 65% in size
GCN5L2 inh: qHTS Assay for Inhibitors of GCN5L2; 0.21% of 390,000 active; GCN5L2 HAT assay, ThioGlo1 CoA-SH fluorescence; Potency, µM (highest dose often 58.9 µM), actives largely listed as inhibitors; Histone acetyltransferase KAT2A (Homo sapiens), Q92830
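Preincubate 20nM GCN5L2 with compound 15 min, RT → add 50uM ThioGlo1 + 75uM H3(1-25) + 70uM acetyl-CoA → read fluorescence 0 and 20 min. Primary qHTS; fluorescent artifacts likely.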
A number is an active result. Sampled rows, rich in hits. Any-hit rate of the full collection: about 18%. Calls come from the whole dose curve; as a rule, active = well fitted curve in the direction sought with a large enough effect; inconclusive = small, poorly fitted or top-dose-only effect, or another doubt; inactive = no such curve, though single readings can be large; an effect the other way counts as inactive or inconclusive.

What do the screens show for `Cn1c(=O)c2cc(NC(=S)NC3CCCCC3)ccc2n1-c1ccccc1`?
TDP1 cell noCPT: inconclusive; DT40 TDP1 CPT: inconclusive; PLK1 PBD inh: inactive

Results for CC1(C(=O)NS(=O)(=O)C2CC2)CCCN(C(=O)c2c(F)cccc2F)C1 (configuration not stated) ?
TDP1 cell noCPT: 4.6µM; DT40 TDP1 CPT: 5.2µM; PLK1 PBD inh: inactive

What do the screens show for `COc1ccc(CN(C)C(=O)CSc2nnc(C3CC3)n2C2CC2)cc1`?
TDP1 cell noCPT: inactive; TDP1 inh: inactive; VDR inh: inactive; DT40 TDP1 CPT: inactive; PLK1 PBD inh: inactive; GCN5L2 inh: inactive

Results for CCC(=O)N(C)CCc1cc2c(c(OC)c1/C=N/NC(=O)c1ccccc1O)OCO2 ?
TDP1 cell noCPT: inactive; TDP1 inh: inactive; VDR inh: inactive; DT40 TDP1 CPT: inactive; PLK1 PBD inh: inactive; GCN5L2 inh: inactive

Results for CSc1nc2cc(Cl)ccc2s1 ?
TDP1 cell noCPT: inactive; TDP1 inh: inactive; VDR inh: inactive; DT40 TDP1 CPT: inactive; PLK1 PBD inh: inactive; GCN5L2 inh: inactive

How did Cc1ccc(C)c(NC(=O)c2cccc(Oc3ccc([N+](=O)[O-])cc3Cl)c2)c1 do in these assays?
TDP1 cell noCPT: 16µM; TDP1 inh: inactive; VDR inh: inactive; DT40 TDP1 CPT: inconclusive; PLK1 PBD inh: inactive; GCN5L2 inh: inactive

What do the screens show for `Cc1ccc(-n2nnc3c(sc4nc(C)c(C)cc43)c2=O)cc1Cl`?
TDP1 cell noCPT: inactive; TDP1 inh: inactive; VDR inh: inactive; DT40 TDP1 CPT: inactive; GCN5L2 inh: inactive

How did c1ccc(N=c2nc(-c3ccccc3)n(-c3ccccc3)s2)cc1 do in these assays?
TDP1 cell noCPT: 5.62µM; VDR inh: inactive; DT40 TDP1 CPT: 6.31µM

How did COc1cc(SC)ccc1C(=O)Nc1cc(C)c(OCC(=O)N2CCOCC2)c(C)c1 do in these assays?
TDP1 cell noCPT: 23µM; TDP1 inh: inactive; VDR inh: inactive; DT40 TDP1 CPT: inconclusive; PLK1 PBD inh: inactive; GCN5L2 inh: inactive

What do the screens show for `CC1(C(=O)NS(=O)(=O)c2ccc(Cl)cc2)CCN1C(=O)C/C=C/c1ccccc1` (configuration not stated)?
TDP1 cell noCPT: inactive; DT40 TDP1 CPT: inactive; PLK1 PBD inh: inactive

Results for Nc1nn(-c2ccccc2)c(N)c1N=Nc1cccc(F)c1 ?
TDP1 cell noCPT: 2.59µM; TDP1 inh: inactive; VDR inh: inconclusive; DT40 TDP1 CPT: 1.64µM; PLK1 PBD inh: inactive; GCN5L2 inh: inactive

What do the screens show for `O=[N+]([O-])c1ccc(NN=Cc2ccccc2)nc1`?
TDP1 cell noCPT: inactive; VDR inh: inactive; DT40 TDP1 CPT: inactive; PLK1 PBD inh: inactive

How did CN(C)c1ccnc(NCc2ccccc2)c1C#N do in these assays?
TDP1 cell noCPT: inactive; TDP1 inh: inactive; VDR inh: inconclusive; DT40 TDP1 CPT: inactive; PLK1 PBD inh: inactive; GCN5L2 inh: inactive

What do the screens show for `Cc1ccc(S(=O)(=O)N2CC3(O)CN(C(=O)OC(C)C)N(C(=O)OC(C)C)CC3(OC(=O)Nc3c(C)noc3C)C2)cc1` (configuration not stated)?
TDP1 cell noCPT: inconclusive; DT40 TDP1 CPT: inconclusive; PLK1 PBD inh: inactive

How did Cc1ccc(NC(=O)c2oc3ccc(S(=O)(=O)N4CCC5(CC4)OCCO5)cc3c2C)cc1Cl do in these assays?
TDP1 cell noCPT: inactive; TDP1 inh: inactive; VDR inh: inactive; DT40 TDP1 CPT: inconclusive; GCN5L2 inh: inactive

What do the screens show for `CN(c1ccccc1)S(=O)(=O)c1ccc(NC(=O)c2ccc(-c3ccccc3)cc2)cc1`?
TDP1 cell noCPT: inconclusive; TDP1 inh: inactive; VDR inh: inactive; DT40 TDP1 CPT: 21µM; PLK1 PBD inh: inactive; GCN5L2 inh: inactive

How did CCCn1c(NC(=O)C2CCN(C(=O)c3ccccc3C)CC2)nc2ccccc21 do in these assays?
TDP1 cell noCPT: inconclusive; VDR inh: inactive; DT40 TDP1 CPT: 16µM; PLK1 PBD inh: inactive; GCN5L2 inh: inactive

Results for CC(=O)c1ccc(N2CCN(C(=O)c3cc4c(s3)-c3ccccc3OC4)CC2)cc1 ?
TDP1 inh: inactive; VDR inh: inactive; GCN5L2 inh: inactive

Results for O=C(Nc1ccccc1Cl)C(Cl)C(=O)c1ccccc1 (configuration not stated) ?
TDP1 cell noCPT: 13µM; TDP1 inh: inactive; VDR inh: inactive; DT40 TDP1 CPT: 14.6µM; PLK1 PBD inh: 1.68µM; GCN5L2 inh: inactive

How did CCN1C(=O)[C@@H]2[C@@H](c3ccc(-c4ccc5c(c4)OCO5)c(OC)c3)N3CCCC[C@@]3(C(=O)OC)[C@@H]2C1=O do in these assays?
TDP1 cell noCPT: inconclusive; TDP1 inh: inactive; VDR inh: inactive; DT40 TDP1 CPT: inconclusive; PLK1 PBD inh: inactive; GCN5L2 inh: inactive

What do the screens show for `Cc1ccc(N(C(=O)CNC(=O)c2ccco2)C(C(=O)NC2CCCC2)c2cccnc2)c(C)c1` (configuration not stated)?
TDP1 cell noCPT: inactive; VDR inh: inactive; DT40 TDP1 CPT: inactive; PLK1 PBD inh: inactive; GCN5L2 inh: inactive

Results for CCN(Cc1ccncc1)C(=O)c1cc(COc2c(F)cccc2F)on1 ?
TDP1 cell noCPT: inactive; TDP1 inh: inactive; VDR inh: inconclusive; DT40 TDP1 CPT: inconclusive; PLK1 PBD inh: 29.9µM; GCN5L2 inh: inactive

How did CCC1(CC)NC(=O)N(CC(=O)OC(C)C(=O)Nc2ccc(Cl)cn2)C1=O (configuration not stated) do in these assays?
TDP1 cell noCPT: inactive; TDP1 inh: inactive; VDR inh: inactive; DT40 TDP1 CPT: inactive; PLK1 PBD inh: inactive; GCN5L2 inh: inconclusive

How did COCCNc1nc(-c2ccc(Cl)cc2C)c2sccc2n1 do in these assays?
TDP1 cell noCPT: inconclusive; DT40 TDP1 CPT: inconclusive; PLK1 PBD inh: inactive

How did C[C@]12C(=O)N(c3ccccc3)C(=O)N1[C@H]1c3ccccc3OC[C@@H]1[C@H]2c1ccccc1 do in these assays?
TDP1 cell noCPT: inconclusive; TDP1 inh: inactive; VDR inh: inactive; DT40 TDP1 CPT: inconclusive; PLK1 PBD inh: inactive; GCN5L2 inh: inactive

Results for CCOc1ccc(Oc2ccccc2NC(=O)CSCC(=O)Nc2cc(C)on2)cc1 ?
TDP1 cell noCPT: 13µM; TDP1 inh: inactive; VDR inh: inactive; DT40 TDP1 CPT: 23µM; PLK1 PBD inh: inactive; GCN5L2 inh: inactive

Results for O=C(c1cc2ccccc2[nH]1)N(Cc1cccnc1)CC1CCCN(C2CCCCC2)C1 (configuration not stated) ?
TDP1 cell noCPT: inconclusive; TDP1 inh: inactive; VDR inh: inactive; DT40 TDP1 CPT: inconclusive; PLK1 PBD inh: inactive; GCN5L2 inh: inconclusive
